# Assay outcomes (PubChem BioAssay)
# Only some compounds are listed: those with a hit (about 12% of all), similar ones and a draw of the others.
# BAZ2B block: BAZ2B (human) inhibition. AlphaScreen BAZ2B-H3K14Ac peptide displacement. Potency, µM (doses to about 114 µM), for inactives: at the top dose activity change, negative = inhibition, usual class: inhibitors. 360,000 compounds, 4.4% hits. AID 504333; note: % is set by controls: 0 for no effect and ±100 for the full control effect; nearly all actives have a fitted effect of over 60% in size
#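 AlphaScreen displacement of biotin-H3(5-23)K14Ac peptide (50 nM final) from BAZ2B (50 nM final) in PBS pH 7.4, 0.01% Tween-20; complex preformed 30 min RT, then compounds (top 110 uM) 30 min RT, beads 20 min dark.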
# G9a inh: blocks human histone lysine methyltransferase G9a. Q96KQ7. G9a H3K9 monomethylation, AlphaScreen, 2 h. Potency, µM (series often up to 102 µM), inactives show at the highest dose activity, negative = inhibition, most hits filed as inhibitors. 350,000 compounds, 8.8% hits. AID 504332; note: % is set by controls: 0 for no effect and ±100 for the full control effect; nearly all actives have a fitted effect of over 75% in size
# Target sequence (Q96KQ7 913-1193 limits assumed): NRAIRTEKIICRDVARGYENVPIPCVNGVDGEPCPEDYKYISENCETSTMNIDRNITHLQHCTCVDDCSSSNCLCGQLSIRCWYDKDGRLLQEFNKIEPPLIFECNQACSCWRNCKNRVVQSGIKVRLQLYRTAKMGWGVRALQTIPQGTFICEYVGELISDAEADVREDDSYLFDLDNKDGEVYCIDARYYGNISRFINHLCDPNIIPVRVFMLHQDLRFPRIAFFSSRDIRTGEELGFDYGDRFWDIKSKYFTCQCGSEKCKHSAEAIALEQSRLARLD
#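 Methyltransferase reactions run at room temperature for 2 h (20 nM enzyme, 500 nM biotin-H3K9 peptide, 20 uM SAM) after a 15 min compound preincubation; product detected by AlphaScreen beads and anti-H3K9me1 antibody.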
# JMJD2A Tudor: JMJD2A Tudor domain (human) inhibition. AlphaScreen JMJD2A-Tudor / H3K4me3 peptide binding. O75164. AID 504339. 390,000 compounds, 4.4% hits. Potency, µM (titrated, usually from 114 µM), without a hit: top-dose activity change, negative = inhibition, actives largely listed as inhibitors; note: % is set by controls: 0 for no effect and ±100 for the full control effect; nearly all actives have a fitted effect of over 50% in size
# HP1b chromo inh: blocks HP1-beta chromodomain binding to methylated histone tails; 390,000 compounds, 0.56% hits; Potency, µM (top dose mostly 114 µM), inactives show at the top dose activity change, negative = inhibition, hits mostly inhibitors; P83916; AID 540317; AlphaScreen HP1-beta / biotin-H3K9me3 peptide binding; note: nearly all actives have a fitted effect of over 70% in size
# Target sequence (P83916 whole entry, looked up): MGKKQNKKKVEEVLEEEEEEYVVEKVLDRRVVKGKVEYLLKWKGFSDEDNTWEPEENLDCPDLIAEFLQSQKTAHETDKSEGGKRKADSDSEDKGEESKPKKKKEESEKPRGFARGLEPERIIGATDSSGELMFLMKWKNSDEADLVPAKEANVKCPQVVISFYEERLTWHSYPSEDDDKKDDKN
#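 Compound inhibition of the preformed complex between 50 nM HP1-beta and 50 nM biotinylated H3K9me3 peptide was read by AlphaScreen. Buffer was PBS pH 7.4 with 0.01% Tween-20. Incubations ran 30 min at room temperature, with 10 ug/mL donor/acceptor beads.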
# L3MBTL1 inh: blocks human L3MBTL1 | Q9Y468 | AlphaScreen L3MBTL1–H3K9me1 peptide binding | Potency, µM (highest dose often 57.1 µM), for inactives: at the top dose activity, negative = inhibition, hits mostly inhibitors | 230,000 compounds, 0.66% hits; note: % is set by controls: 0 for no effect and ±100 for the full control effect; nearly all actives have a fitted effect of over 60% in size
#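 First, the protein-peptide complex forms for 30 min at room temperature (L3MBTL1 50 nM, biotinylated H3K9me1 peptide 75 nM). Next, compounds are pin-transferred and incubated 30 min. Finally, AlphaScreen beads are added and read after 30 min.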
# Sfp PPTase inh: Sfp phosphopantetheinyl transferase inhibition. Q9F4F7. Biochemical Sfp PPTase activity, qHTS. Potency, µM, for inactives: largest response in the series, negative = inhibition, usual class: inhibitors. 310,000 compounds, 3.5% hits. AID 1490;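 note: the enzyme is Sfp with the accession as filed and its product quenches rhodamine fluorescence; 0% = enzyme reaction without inhibitor and -100% = no enzyme wells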
#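 Sfp 15 nM + cpd, 15 min RT; start w/ rhodamine-CoA 5 uM, BHQ-2-YbbR 12.5 uM (final); 50 mM Hepes pH 7.6, 10 mM MgCl2, 0.01% NP-40, 0.01% BSA; read 525/598 nm at 0 and 30 min.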
# Active calls of the source: *; ? = inconclusive; / = not tested or not shown; [ ] = remark or other dose. Calls come from the whole dose curve; as a rule, active = well fitted curve in the direction sought with a large enough effect; inconclusive = small, poorly fitted or top-dose-only effect, or another doubt; inactive = no such curve, though single readings can be large; an effect the other way counts as inactive or inconclusive. Potency is the fitted concentration of half-maximal effect.
SMILES,BAZ2B block,G9a inh,JMJD2A Tudor,HP1b chromo inh,L3MBTL1 inh,Sfp PPTase inh
FC(F)(F)c1cccc(N2CCN(Cc3cccnc3)CC2)c1,-33.6%,14.1µM*,1.26µM*,?,-5.7%,-27.8%
COc1ccc(CCNC(=O)c2cc(S(=O)(=O)N3CCCC(C)C3)cn2C)cc1OC (stereo not drawn),-12.8%,-2.8%[59 µM],-12.5%,23.6%[57 µM],/,/
O=[N+]([O-])c1cc(CN2CCOCC2)c2cccnc2c1O,3.16µM*,?,7.94µM*,23.5%,1.26µM*,12.3%
CCOP(=O)(OCC)C(Nc1cccc([N+](=O)[O-])c1)c1ccc(N(C)C)cc1 (stereo not drawn),39.8µM*,?,50.1µM*,?,?,7.7%
Cc1ccccc1C(=O)NCC(=O)OC(C(=O)Nc1cc(C(F)(F)F)ccc1Cl)c1ccccc1 (stereo not drawn),/,/,-18.5%,/,/,/
Cc1cc2oc(C(=O)Nc3cccc(-c4nc5ccccc5o4)c3)c(C)c2cc1C,-26.4%,-1.6%[59 µM],-5.3%,21.2%,/,/
CCOC(=O)c1sc(S(C)=O)c2c1CCc1conc1-2 (stereo not drawn),-3.1%,31.6µM*,-15.3%,43.2%,-29.3%,39.8µM*
CCOC(=O)c1ccc(NC(=O)c2cc3c(=O)n(C)c4ccccc4c3n2C)cc1,-6.1%,-4.0%[59 µM],-18.5%,25.0%,/,/
CCOC(=O)c1ccc(N2C(=O)c3n[nH]c(-c4ccco4)c3C2c2ccc(OCC)cc2)cc1 (stereo not drawn),/,-56.9%[59 µM],?,-24.2%,/,/
CCN(CC)CCNC(=O)c1ccc(NC(=O)c2ccc(C(=O)c3ccccc3)cc2)cc1,-16.8%,7.08µM*,-15.3%,6.6%,12.8%,/
Cc1cc(C(F)(F)F)c2c(N)c(C(=O)Nc3c(Cl)cccc3Cl)sc2n1,48.1%,32.3%[59 µM],52.2%,101.3%,/,/
COc1ccc(S(=O)(=O)NCCc2sc3nc(-c4ccc(C)cc4)nn3c2C)cc1C,-14.0%,7.0%[59 µM],-22.4%,17.3%,/,/
CCOC(=O)CC(=O)Nc1ccccc1C(=O)O,0.2%,?,-11.7%,36.5%,3.8%,14.2%
CCOC(=O)N1CCC(N2Cc3cccc(C(=O)NC(C)c4ccc5c(c4)OCCO5)c3C2=O)CC1 (stereo not drawn),-10.3%,39.8µM*,-31.7%,22.5%,/,-22.3%
CN1CCSc2ccc(C(=O)NCc3ccccc3F)cc21,9.5%,11.2µM*,-19.6%,-12.8%,-6.4%,-28.7%
CC(OC(=O)Cn1[nH]c(=O)c2ccccc2c1=O)C(=O)Nc1ccccc1[N+](=O)[O-] (stereo not drawn),-6.4%,-9.2%[2.33 µM],-13.1%,6.3%,6.3%,/
N=C(N)SCc1ncccc1O,?,17.8µM*,?,-1.8%,-10.5%,-22.8%
CCN(CC)c1ccc(NC(=S)NCC2CCCO2)cc1 (stereo not drawn),44.7µM*,?,?,?,-5.5%[11.4 µM],-28.1%
N#Cc1ccccc1NC(=O)CSc1ccc([N+](=O)[O-])cn1,0.6%,50.1µM*,-1.4%,9.5%,/,-13.9%
COc1cc(/C=C2/CCCC(C(=O)C(F)(F)F)=C2O)ccc1O,?,-125.8%[59 µM],-27.1%,-6.8%,-5.4%,-29.2%
CCCSc1nnc2c(n1)OC(c1ccc(OCC(=O)O)cc1)Nc1ccccc1-2 (stereo not drawn),-16.9%,-22.0%[59 µM],-28.0%,12.8%,/,/
COc1ccc(C2=CC(c3cc(OC)c(OC)c(OC)c3)NC(=S)N2)cc1 (stereo not drawn),-27.7%,6.31µM*,-19.1%[11.4 µM],-16.2%,/,13.9%
CCCNC(=O)c1cc2nc(-c3ccc(Br)cc3)cc(C(F)(F)F)n2n1,9.5%,-2.7%[59 µM],9.6%,34.5%,/,/
CCn1c(CN2CCCCC2)nc2cc(NC(=O)COc3ccc(C(C)(C)C)cc3)ccc21,-30.3%,2.1%[59 µM],-6.3%,64.5%,/,/
CCN1CCN(C(=O)c2ccc3c(c2)N(Cc2ccc(F)cc2)C(=O)c2ccccc2S3(=O)=O)CC1,-13.8%,-28.1%[59 µM],-21.5%,14.8%,/,/
